Bioassay records deposited in PubChem by several laboratories.
SSB-PriA inh: K. pneumoniae PriA-SSBct interaction inhibition; AlphaScreen SSBct-PriA binding, biotinylated peptide; inhibition, % at 33 µM; 0.6% of 430,000 active; in the data active = inhibition mostly above about 37%, no sharp cut-off; inactive = mostly below about 20%;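 also: plate controls were negative control peptide for no effect and reference peptide for full effect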
MazEF act: activators of E. coli MazEF toxin-antitoxin RNase; P0AE70; FAM/BHQ RNA-DNA oligo cleavage fluorescence, 5 h; activation, % at 20 µM; 0.32% of 350,000 active; in the data active = activation above about 50%
Target sequence (P0AE70 whole entry, looked up): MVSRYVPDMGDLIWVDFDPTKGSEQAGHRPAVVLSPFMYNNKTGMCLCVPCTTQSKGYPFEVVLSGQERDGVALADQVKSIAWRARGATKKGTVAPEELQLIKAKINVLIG
RN4220 kill: S. aureus RN4220 growth inhibition | AID 1259311 | OD600, 16 h | inhibition, % (no concentration beside the values) | 0.33% of 330,000 active; in the data active = inhibition above about 85%;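 also: plate controls were untreated cells for no effect and reference antibiotic for full effect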
BJeLR lethal: kills HRASV12-expressing BJeLR cells | inhibition, % (test concentration not listed) | 0.17% of 300,000 active | BJeLR (HRASV12) viability, CellTiter-Glo ATP luminescence, 48 h; in the data active = inhibition above about 50%
ugtP null kill: kills S. aureus RN4220 lacking UgtP | S. aureus RN4220 ugtP deletion, OD600 growth, 16 h | growth inhibition, % (no concentration beside the values) | 0.54% of 330,000 active | AID 1259309; in the data active = growth inhibition above about 68%;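 also: plate controls were untreated wells for no effect and antibiotic for full effect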
Active calls of the source: *; i = inactive; . = no result shown. Hits are enriched below; roughly 1.2% of the tested compounds scored in any of these assays.

SMILES	SSB-PriA inh	MazEF act	RN4220 kill	BJeLR lethal	ugtP null kill
COc1cc(-c2c(-c3ccc4c(c3)OCO4)noc2-c2ccsc2)ccc1F	-8	1	-6	5	87*
COCCCn1[nH]c2c3c(ccc2c1=O)C(=O)c1ccccc1C3=O	-2	8	86*	8	84*
CCOc1ccccc1N1CCN(C(=O)c2sc3ncccc3c2-n2cccc2)CC1	-14	.	.	.	.
CCCc1nc2c(ccc3ccccc32)cc1CC	-1	-3	-1	0	83*
CN1CCN(CCCCC(=O)c2ccccc2)CC1	0	6	4	5	3
Cc1nc(-c2cccc(NC(=O)C3CN(c4ncnc5c4nnn5C)C3)c2)cs1	10	.	.	.	.
Oc1ccc(CNc2ccc(F)cc2)c2cccnc12	78*	4	7	-5	5
N#CC(c1cccc(Cl)c1)c1ccc2c(C(F)(F)F)cc(C(F)(F)F)nc2n1 (stereo unspecified)	51*	13	97*	76*	97*
N#Cc1nc(-c2cccs2)oc1NCc1ccccc1Cl	45*	-3	-4	-2	-2
Cn1c(=O)c2c(SCC(=O)Nc3ccccc3F)nc(C3CC3)nc2n(C)c1=O	-9	-20	-2	-3	0
CCN(C(=O)c1ccccc1F)c1nc(-c2ccc(OC)cc2)cs1	-12	-1	-7	2	90*
COc1ccc(C(=S)Nc2ccc(C)cc2)cc1	-2	5	-1	-2	-1
CCOc1ccc(CN(C(=O)c2oc3ccccc3c2C)C2CCS(=O)(=O)C2)cc1 (stereo unspecified)	-1	5	4	.	6
CN1/C(=C\C=C(/C#N)C(=O)Nc2ccc(Cl)cc2)C(C)(C)c2ccccc21	-12	i	.	8	.
COc1cc2c(cc1OC)CN(c1nc(CN3CCOCC3)nc3sc4c(c13)CCC(C)C4)CC2 (stereo unspecified)	16	-13	-6	-1	-19
CCOC(=O)c1cc(CC)sc1NC(=O)C(c1ccccc1)c1ccccc1	-17	-8	0	8	89*
COCCNC(=S)NNC(=O)c1ccccn1	156*	.	.	.	.
O=C(Nc1nnc(-c2cccs2)o1)c1cccc(C(F)(F)F)c1	-11	-5	100*	-1	100*
COc1cccc2c(C)nc(Nc3nc(CSc4nnc(C)s4)cc(=O)[nH]3)nc12	-15	62*	3	3	1
Cc1ccc(C)c(Nc2nc(-c3ccccn3)cs2)c1	69*	.	.	.	.
O=C(Nc1nc(-c2ccccn2)cs1)C1CC1c1ccco1 (stereo unspecified)	99*	.	.	.	.
Cc1cccc(NC(=O)CSc2cccc3cccnc23)c1	49*	7	4	0	6
Fc1ccc(NC(=S)N2CCCc3ccccc32)cc1	41*	4	10	0	-1
COCc1c(C(=O)OCC(=O)c2ccc[nH]2)oc2ccccc12	-5	1	5	.	6
CC(=O)N1c2ccc(S(=O)(=O)N3CCCC3)cc2CC1C(=O)NCc1cccc(F)c1 (stereo unspecified)	-8	7	0	-9	0
SMILES	SSB-PriA inh	MazEF act	RN4220 kill	BJeLR lethal	ugtP null kill
CCCC(=O)c1c(NC)cc(C)oc1=O	-16	5	0	4	-11
CCOc1cc2c3c(c1)C1(C(=O)N3C(C)(C)CC2C)C(C#N)=C(N)N2C(=C1C#N)Nc1ccccc12 (stereo unspecified)	12	-8	17	-8	-8
Nc1ncnc2c1ncn2[C@@H]1O[C@H](COP(=O)(O)OP(=O)(O)OP(=O)(O)O)[C@@H](O)[C@H]1O	-4	8	.	.	.
O=C(c1cc(N2CCCC2)ncn1)N1CCN(S(=O)(=O)C2CC2)CC1	-13	.	.	.	.
COc1cccc(C=NN2C(=O)CSC2=S)c1O	93	.	6	.	12
CCOC(=O)c1c(NC(=O)COc2cccc3c2CCN(Cc2ccccc2F)C3=O)sc2c1CCC2	0	.	.	.	.
CN1/C(=C\C(=O)Nc2ccc(Cl)cc2)C(C)(C)c2ccccc21	-6	9	94*	1	97*
COC(=O)c1ccc(C(=O)N(CCc2cccs2)Cc2ccoc2)cc1	12	.	.	.	.
Nc1ccc2nc(-c3ccccc3)[nH]c2c1	16	8	2	-13	-1
CCN1CCN(c2oc(COc3ccc(-c4ccccc4)cc3)nc2C#N)CC1	41*	-5	23	-1	9
Cn1cnc(Sc2ncnc3nc[nH]c23)c1[N+](=O)[O-]	2	6	.	54*	.
O=[N+]([O-])c1nn(-c2cccc(Cl)c2)n(O)c1=NCc1cccnc1	7	-10	19	7	18
CCOc1cccc(C(=O)NC(=S)Nc2ccccc2)c1	-4	5	4	-2	-5
CCCNC(=O)Cn1c(=O)/c(=C/c2ccc(-c3cccc([N+](=O)[O-])c3)o2)s/c1=C\C(=O)C(C)(C)C	-10	54*	16	.	2
Cc1ccc(C)c(NC(=S)Nc2ncccc2C)c1	40*	-2	2	3	9
COC(=O)Cn1cc(/C=C2\C(=O)NC(=O)N(c3ccc(OC)cc3)C2=O)c2ccccc21	-4	111*	3	4	10
Cc1csc(NC(=O)c2cc3ccccc3o2)n1	-11	-3	-4	.	-18
O=C(CN1CC(=O)Oc2ccccc21)OCC(=O)c1ccc(Cl)cc1	53	.	.	.	.
COc1ncc(NS(=O)(=O)c2cccc(C(F)(F)F)c2)cn1	5	.	.	.	.
O=C(NCCCn1ccnc1)C(=O)NCC1OCCCN1S(=O)(=O)c1cccs1 (stereo unspecified)	11	.	.	.	.
CC(=O)Oc1c(/C=C(\C#N)C(N)=O)[nH]c2ccccc12	8	597*	96*	-4	87*
N#CCC(=O)NN=Cc1ccccc1OC/C=C/c1ccccc1	71*	.	36	.	2
COCCN1C=C2C(=O)C(C)(OC(=O)C3CCCC3)C(=O)C(c3ccccc3)=C2C=C1CCCC(=O)OC (stereo unspecified)	0	-15	8	-7	3
COc1ccc(OC(=O)CCCN2C(=O)c3ccccc3C2=O)cc1	3	-3	4	-11	5
CCN1/C(=C/c2ccc3cc(C)ccc3[n+]2CC)Sc2cc(C)ccc21	37	75*	100*	.	100*
SMILES	SSB-PriA inh	MazEF act	RN4220 kill	BJeLR lethal	ugtP null kill
O=S(=O)(CCc1ccccc1)N=Cc1cc(Br)ccc1O	-9	.	.	.	.
Cc1cccc(C(=O)Nc2cccc(-c3cnc4ccccc4n3)c2)c1	-20	53*	1	9	3
Cc1ccc(C)c2c1cc(C)c1nnc(SCc3ccccn3)n12	-15	4	5	0	-4
CC1=CC(C)(C)Nc2ccc(OC(=O)C(C)N3C(=O)c4ccccc4C3=O)cc21 (stereo unspecified)	43*	7	6	0	3
CCCCCn1c2c(c(=N)c3ccccc31)CCC2	-1	-3	3	2	5
CC[C@@H]1CCCCc2ccccc2[C@H](C(=O)C[C@@H](O)CC(C)=O)OC1=O	-5	-3	2	.	7
O=C(Nc1ccc(Cl)cn1)c1ccc([N+](=O)[O-])o1	-1	10	9	-6	7
CCOC(=O)C1=C(Cc2ccc(OC)cc2)C(=O)c2ccccc2C1=O	14	217*	35	.	18
